TEAD-YAP inh – TEAD-YAP interaction inhibition | HEK-TIYL cells, TEAD-Gal4/YAP UAS-luciferase luminescence | inhibition, % at 9.12 µM | 640,000 tested, 1.4% active; in the data active = inhibition above about 32%;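 note: 0% = median of test compound wells and 100% = reference inhibitor wells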
FBW7 activator – activators of human E3 ligase FBW7; Q969H0; AlphaScreen FBW7–phospho-cyclin E peptide binding, activator screen; normalized activity (activation), % at 26.1 µM; 650,000 tested, 0.13% active; in the data active = normalized activity above about 1.9%;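 note: purified mutant Fbw7 with reduced substrate affinity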
Target sequence (Q969H0 whole entry, looked up): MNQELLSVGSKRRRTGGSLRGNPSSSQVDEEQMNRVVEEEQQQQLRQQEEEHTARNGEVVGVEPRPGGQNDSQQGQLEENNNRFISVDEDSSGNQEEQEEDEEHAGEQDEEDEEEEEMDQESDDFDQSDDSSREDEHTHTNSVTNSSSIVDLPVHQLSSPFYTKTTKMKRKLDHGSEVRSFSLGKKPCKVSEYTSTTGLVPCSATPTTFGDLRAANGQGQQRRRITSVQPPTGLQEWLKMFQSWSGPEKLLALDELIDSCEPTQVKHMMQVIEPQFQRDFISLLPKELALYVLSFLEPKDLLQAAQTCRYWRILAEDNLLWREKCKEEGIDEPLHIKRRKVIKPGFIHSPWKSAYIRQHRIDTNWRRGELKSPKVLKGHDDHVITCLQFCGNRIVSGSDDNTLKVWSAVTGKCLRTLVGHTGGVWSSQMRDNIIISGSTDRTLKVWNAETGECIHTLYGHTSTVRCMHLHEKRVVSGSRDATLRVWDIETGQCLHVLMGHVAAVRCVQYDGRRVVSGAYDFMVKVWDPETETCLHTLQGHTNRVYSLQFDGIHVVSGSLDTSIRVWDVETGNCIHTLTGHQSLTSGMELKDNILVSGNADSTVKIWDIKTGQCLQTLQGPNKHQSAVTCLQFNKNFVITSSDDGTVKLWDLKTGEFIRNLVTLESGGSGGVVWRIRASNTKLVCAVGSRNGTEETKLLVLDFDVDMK
MITF primary – blocks human microphthalmia-associated transcription factor; O75030; AlphaScreen MITF homodimerization, bead proximity signal; inhibition, % at 2.6 µM; 650,000 tested, 0.91% active; in the data active = inhibition above about 50%;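 note: 0% = vehicle wells with protein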
GPR151 activ – human GPR151 activation; activation, % at 11.2 µM; Q8TDV0; 650,000 tested, 1% active; PathHunter beta-arrestin GPR151 cells, luminescence; in the data active = activation above about 4.9%;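 note: 0% = median of compound wells and 100% = cells with positive control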
* hit, by the source's call. This is a sample that favours compounds with a hit; in the whole collection about 3.5% have one here.

SMILES | TEAD-YAP inh | FBW7 activator | MITF primary | GPR151 activ
CC1CCCCC1NC(=O)CC(C)S(=O)(=O)c1ccc2c(c1)OCC(=O)N2 (configuration not stated) | -2 | 0 | 6 | 1
O=c1cc(O)cc(/C=C/c2ccc(O)c(O)c2)o1 | -5 | 0 | 86* | 1
COc1ccc(-n2c(-c3cccc([N+](=O)[O-])c3)n[nH]c2=S)cc1 | -2 | 0 | 2 | 1
COc1cc(CN2CCN(S(=O)(=O)c3ccccc3)CC2)cc(OC)c1OC | -5 | 0 | 42 | 0
Cc1ccc(-n2cc(/C=C3/C(=O)NC(=O)N(Cc4ccco4)C3=O)cn2)cc1 | -17 | -1 | 73* | 1
N#CC1=C(N)C(C#N)(C#N)C(c2ccc(O)cc2)C2CCCC=C12 (configuration not stated) | 11 | 0 | -10 | 0
Cc1ccc(-c2noc(-c3ccc(O)cc3)n2)cc1 | 74* | 1 | 3 | -9
COc1cncc(-c2cnn3ccc(Nc4ccc(N5CCOCC5)cc4)nc23)c1 | 39* | 0 | 7 | 0
CN(C)CCNc1ccnc2c(-c3cccc(C(N)=O)c3)cnn12 | 57* | 0 | 3 | -1
CCOC(=O)Cn1c(Cl)c(/C=N/NC(=O)c2ccncc2)sc1=O | -1 | 0 | -1 | -2
Cc1nn(CCC#N)c2nc(C(F)(F)F)cc(C(F)(F)F)c12 | 2 | 0 | 13 | 0
CC(=O)c1cccc(-c2nc(NCCN(C(C)C)C(C)C)c3ncn(-c4ccccc4)c3n2)c1 | 15 | 0 | -1 | 0
CCCCCCCC1CCc2nc(-c3ccc(F)cc3)ccc2C1 (configuration not stated) | -8 | 0 | -6 | -1
CCOc1ccccc1C1CC(=O)NC(SCC(=O)OC)=C1C#N (configuration not stated) | 59* | 0 | 7 | 0
CCOC(=O)C1=C(O)/C(=C/c2ccc(OC)cc2)SC1=Nc1ccc(C)cc1 | 0 | 0 | 20 | -1
CCOC(=O)CSC1=C(C#N)C(c2ccc(C)cc2)CC(=O)N1 (configuration not stated) | 1 | 0 | 9 | -1
COC(=O)c1cc(C)nc2c1C(=O)C(=O)C=C2N1CCOCC1 | 41* | 0 | 9 | 1
Nc1c(C(=O)Nc2cccc(C(=O)O)c2)sc2nc3c(cc12)CCC3 | 57* | 1 | 2 | -7
O=C1c2ccccc2C(=O)N1c1ncc(Cc2cc(Cl)ccc2Cl)s1 | 9 | 0 | 9 | -1
O=C(NC1CCCCC1)c1ccc([N+](=O)[O-])cc1Cl | 40* | 1 | -2 | 1
CCCN(CCC)C1=CC(=[N+]2CCCC2)CC(C)(C)C1 | 69* | 0 | -10 | 1
COc1ccc(-n2ncc3c(Nc4ccc(OC)c(Cl)c4)ncnc32)cc1 | 54* | 0 | -17 | 0
CCN(CC)c1nc(NCc2cccnc2)nc(NCc2ccc3c(c2)OCO3)n1 | -13 | 0 | 3 | 1
O=C(CNC(=O)CNS(=O)(=O)c1ccc([N+](=O)[O-])cc1)NCc1ccccc1 | 10 | 0 | 7 | -1
COC(=O)c1ccc(N2CCCCCC2)c(NS(=O)(=O)c2ccc(OC)cc2)c1 | 57* | 0 | -4 | 1
SMILES | TEAD-YAP inh | FBW7 activator | MITF primary | GPR151 activ
COCCNC(=O)c1cn(C(C)c2ccc(F)cc2)nn1 (configuration not stated) | 7 | 0 | 4 | 0
c1ccc(CN=C2NN=C(c3ccccc3)CS2)cc1 | -27 | 0 | 5 | 1
O=C(CC(SCc1ccco1)c1ccc2c(c1)OCO2)c1ccco1 (configuration not stated) | -23 | 0 | -9 | -1
O=S(=O)(NCc1cccs1)c1ccc(Cc2ccc(S(=O)(=O)NCc3cccs3)cc2)cc1 | 34* | 0 | 7 | 1
Nc1c2ccccc2nc2ccccc12 (tested in a mixture with another compound) | 71* | 0 | -2 | -1
COc1ccc(-c2nc(SCC(=O)O)c3c(=O)n(C)c(=O)n(C)c3n2)cc1 | -6 | 0 | -15 | -1
COc1ccc(-c2nc(Nc3ccc(N4CCOCC4)cc3)c3ncn(-c4ccsc4)c3n2)cn1 | 45* | 0 | -2 | -1
COc1ccc(Cc2cnc(NC(=O)c3ccc(C)cc3)s2)cc1 | 50* | 0 | -6 | 1
Cc1nc2ccc(C(=O)NC3CCCCCC3)cc2nc1C | 50* | 0 | -16 | -7
CN(Cc1ccon1)Cc1c(C(=O)N2CCc3ccccc3C2)nc2ccc(Cl)cn12 | 2 | 0 | -6 | 1
COc1ccc(C(c2nnnn2C(C)(C)C)N2CCN(C3CCCCC3)CC2)c(OC)c1 (configuration not stated) | -11 | 0 | 24 | -1
Brc1ccc(CN2CCC(N3CCCCC3)CC2)cc1 | -8 | 0 | 42 | -1
O=C(c1ccc2nc(-c3cccs3)c(-c3cccs3)nc2c1)N1CCOCC1 | 3 | 0 | -7 | -1
COc1ccccc1C(=O)NNC(=S)NC(=O)c1ccc(Cl)cc1Cl | 9 | 5.1* | 8 | 0
CCCNc1ccnc2c(-c3ccc(O)cc3)cnn12 | 97* | 0 | -16 | -2
CCOC(=O)c1ccccc1NC(=O)C(C)N(c1ccc(OCC)cc1)S(C)(=O)=O (configuration not stated) | 57* | 0 | -8 | -1
COc1cc(Nc2cc(C)nc(N3CCN(c4ccccn4)CC3)n2)cc(OC)c1OC | 53* | 0 | 4 | 3
COc1cc(OC)cc(-c2nc(-c3cccnc3)no2)c1 | -6 | 0 | 1 | -2
Cc1ccc(-n2c(=S)sc3c(=O)n(-c4ccccc4)c(SCC(=O)OCc4ccccc4)nc32)c(C)c1 | -4 | 0 | 7 | 1
COC(=O)CNc1ncnc2scc(-c3ccccc3)c12 | -4 | 0 | 10 | -1
Oc1ccc(O)c(CN2CCCCCC2)c1 | -2 | -1 | 82* | -1
CCCOc1ccc(C2NC(=O)NC(C)=C2C(=O)OC(C(F)(F)F)C(F)(F)F)cc1 (configuration not stated) | 7 | 2.1* | 17 | 1
O=C(NCc1cccnc1)c1nn2c(C(F)(F)F)cc(-c3ccccc3)nc2c1Br | -3 | 0 | -6 | 0
CCc1cc(NCc2cccs2)n2nc3nc(C)cc(C)c3c2n1 | -3 | 0 | -8 | 0
CC1CC(C)CN(c2ncnc3c2cnn3-c2ccc(Cl)cc2)C1 (configuration not stated) | 34* | 0 | -12 | 1
SMILES | TEAD-YAP inh | FBW7 activator | MITF primary | GPR151 activ
COc1cccc(/C=N/NC(=S)Nc2cccc(C(=O)O)c2)c1O | 61* | 0 | 112* | -9
COc1ccc2nc(C3C(=O)c4ccccc4C3=O)ccc2c1 | 83* | 0 | 14 | -3
O=C(c1cc(-c2cccc(O)c2)on1)N1CCOCC1 | 65* | 0 | 15 | -5
O=C1c2ccccc2C(=O)N1CCCCN(C(=O)c1ccccc1Br)c1ccc(Cl)cc1 | 12 | 0 | 17 | 2
COc1ccc(C(=O)NNC(=O)c2ccncc2)c(OC)c1 | -28 | 0 | 2 | 0
CC(C)NC(=O)NC(=O)COc1ccccc1C#N | -35 | 0 | -5 | -1
CCNC(=O)N1CCN(Cc2ccccc2)CC1C(=O)NCc1ccccc1 (configuration not stated) | -8 | 0 | -6 | 4
COCCCN=C1NN=C(c2cc(C)n(Cc3ccco3)c2C)CS1 | 46* | 0 | -2 | 1

Compound activity as filed in PubChem BioAssay.
